Source: PubChem BioAssay
Rows were chosen to be rich in hits. Some 7.5% of all compounds tested hit in one or more screens of this group.
ELG1 genotox = induces genotoxicity in HEK293T cells with luciferase-tagged ELG1 | HEK293T ELG1-luciferase reporter, luminescence, 16 h | Potency, µM (titrated, usually from 46 µM), actives largely listed as activators | 330,000 tested, 1.3% active | AID 504466; note: nearly all actives have a fitted effect of over 60% in size
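Luminescence read-out: rising ELG1-luciferase signal, reflecting elevated ELG1 protein under genetic stress, flags genotoxic compounds. Cells were treated for 16 hr at 37 °C before ONE-Glo detection.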
SMN2 splice enh = enhancers of SMN2 splice variant expression. HEK293 SMN2-luciferase splicing reporter, luminescence, 30-36 h. Potency, µM (highest dose often 46.1 µM), hits mostly activators. 210,000 tested, 2.8% active. AID 1458; note: nearly all actives have a fitted effect of over 55% in size
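HEK293 cells carry an SMN2 […]–luciferase reporter in which exon 7 inclusion puts luciferase in frame. Cells were plated 10-12 h before compound addition, then incubated 30-36 h at 37C. ONE-Glo luminescence was read; sodium butyrate at 4.5 mM final served as control.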
Luc counter = counter-screen: inhibitors of Kinase-Glo firefly luciferase; Q27757; Kinase-Glo luciferase, ATP luminescence, 8 min; Potency, µM (titrated, usually from 38.3 µM), most hits filed as inhibitors; 200,000 tested, 0.28% active; AID 1379; note: nearly all actives have a fitted effect of over 60% in size
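Recombinant Kinase-Glo luciferase, 10 uM ATP (linear range), luciferin; imidazole pH 7.2 / KCl / MgCl2 / Tween / BSA buffer; 8 min RT; luminescence.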
FLuc modulator = inhibits or activates purified firefly luciferase, miR-21 counter-screen; purified FLuc, Km substrates, luminescence inhibition; Potency, µM (series often up to 57.5 µM), hits mostly inhibitors; 360,000 tested, 6.9% active; note: nearly all actives have a fitted effect of over 55% in size
Target sequence (P08659 whole entry, looked up): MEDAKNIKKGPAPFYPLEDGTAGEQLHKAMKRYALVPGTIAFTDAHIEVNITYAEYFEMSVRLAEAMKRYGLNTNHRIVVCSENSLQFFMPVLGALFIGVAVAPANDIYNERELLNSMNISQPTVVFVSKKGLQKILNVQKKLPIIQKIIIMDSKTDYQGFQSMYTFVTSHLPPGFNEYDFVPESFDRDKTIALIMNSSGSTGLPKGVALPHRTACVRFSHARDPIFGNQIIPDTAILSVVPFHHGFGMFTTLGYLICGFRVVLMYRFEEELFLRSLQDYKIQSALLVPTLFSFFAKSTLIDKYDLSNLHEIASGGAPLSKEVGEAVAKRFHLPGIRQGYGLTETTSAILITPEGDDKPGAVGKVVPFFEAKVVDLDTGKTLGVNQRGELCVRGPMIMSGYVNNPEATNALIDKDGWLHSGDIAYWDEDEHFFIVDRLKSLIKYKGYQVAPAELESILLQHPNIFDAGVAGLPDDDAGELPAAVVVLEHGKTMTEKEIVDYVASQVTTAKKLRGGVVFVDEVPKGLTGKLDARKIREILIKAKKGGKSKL
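Purified P. pyralis luciferase, 10 nM final, with Km-level 10 uM D-luciferin and 10 uM ATP in 50 mM Tris acetate pH 7.5, 10 mM Mg acetate, 0.01% Tween-20, 0.05% BSA; 6-point qHTS titration about 60 µM downward; luminescence read.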
Rab9 prom act = activates the Rab9 promoter. Huh7 Rab9 promoter-luciferase reporter, luminescence, 24 h. Potency, µM (top dose mostly 9.22 µM), actives largely listed as activators. 320,000 tested, 2.8% active. AID 485297; note: nearly all actives have a fitted effect of over 60% in size
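Quantitative HTS format; Huh7 Rab9-luciferase reporter cells (1500/well) receive compound 2 h post-plating, incubate 24 h at 37 °C, then get luciferase reagent for 10 min before luminescence reading.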
NPC1 prom act = NPC1 promoter activation; Huh7 NPC1 promoter luciferase reporter, 24 h; Potency, µM (top dose mostly 9.22 µM), usual class: activators; 320,000 tested, 2.4% active; note: nearly all actives have a fitted effect of over 60% in size
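Huh7 reporter cells (NPC1 promoter driving luciferase) are dosed with compound for 24 h at 37 °C, 5% CO2; luciferase detection reagent is then added and luminescence measured after 10 min at ambient temperature.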
Hits are given with their value. Calls come from the whole dose curve; as a rule, active = well fitted curve in the direction sought with a large enough effect; inconclusive = small, poorly fitted or top-dose-only effect, or another doubt; inactive = no such curve, though single readings can be large; an effect the other way counts as inactive or inconclusive.

Screening CCOC(=O)c1cc(C(=O)NCc2ccc(Cl)cc2Cl)nn1C returned ELG1 genotox inactive, SMN2 splice enh inactive, Luc counter inactive, FLuc modulator inactive, Rab9 prom act inactive and NPC1 prom act inactive.
For CCOC(=O)c1sc(Nc2nc3c(OC)cccc3s2)cc1C the results were ELG1 genotox inactive, SMN2 splice enh inactive, Luc counter inactive, FLuc modulator 7.6µM, Rab9 prom act inconclusive and NPC1 prom act inconclusive.
CN(C)C(CNC(=O)c1cc2ccccc2oc1=O)c1ccccc1 (stereo not drawn) was read as ELG1 genotox inconclusive, FLuc modulator 15µM, Rab9 prom act inconclusive and NPC1 prom act 3.5µM.
`COc1ccc(C2CC(=O)Nc3c2c(=O)[nH]c2nc4ccccc4n32)cc1` (stereo not drawn) gave SMN2 splice enh inactive and FLuc modulator inactive.
COc1ccc(C(=O)NNC(=O)COC(=O)c2sccc2C)cc1 was read as ELG1 genotox inactive, Rab9 prom act inactive and NPC1 prom act inactive.
For O=C1OC(Cc2ccccn2)C(O)=C1C1=NCCCCN1 (stereo not drawn) the results were ELG1 genotox inconclusive, SMN2 splice enh 10µM, Luc counter inactive, FLuc modulator inconclusive, Rab9 prom act 2.24µM and NPC1 prom act 2.24µM.
For CN1CCN(C(=O)CSc2nc3ccc(NC(=O)c4ccccc4F)cc3s2)CC1 the results were ELG1 genotox inactive, FLuc modulator 19µM, Rab9 prom act inactive and NPC1 prom act inactive.
For Clc1ccc2nc(CSc3nncn3-c3ccccc3)cn2c1 the results were ELG1 genotox inactive, SMN2 splice enh inactive, Luc counter inactive, FLuc modulator inactive, Rab9 prom act inactive and NPC1 prom act inactive.
Screening O=C(Cn1c2ncccc2c(=O)n1-c1ccccc1)Nc1ccc(F)c(F)c1 returned FLuc modulator inactive.
Screening N#Cc1cnn(-c2nc3sc4c(c3c(=O)[nH]2)CCCC4)c1N returned ELG1 genotox inactive, SMN2 splice enh inactive, Luc counter inactive, FLuc modulator 6µM, Rab9 prom act inactive and NPC1 prom act inactive.
For O=C1N=C(N2CCN(c3ccccc3)CC2)S/C1=C/c1cccs1 the results were ELG1 genotox inactive, SMN2 splice enh inactive, Luc counter inactive, FLuc modulator inconclusive, Rab9 prom act inactive and NPC1 prom act inactive.
For CC(=O)c1c(C)[nH]c(C(=O)Nc2ccc(C)cn2)c1C the results were ELG1 genotox inconclusive, SMN2 splice enh 0.79µM, Luc counter inactive, FLuc modulator 0.43µM, Rab9 prom act 0.25µM and NPC1 prom act 0.71µM.
`O=C(Nc1ccccc1)Nc1cccc2ccccc12` gave ELG1 genotox inactive, FLuc modulator inconclusive, Rab9 prom act inactive and NPC1 prom act inactive.
CCCN1CCN(C(=S)Nc2ccc(SC(F)F)cc2)CC1 was read as ELG1 genotox inactive, SMN2 splice enh inactive, Luc counter inactive, FLuc modulator 13.5µM, Rab9 prom act inactive and NPC1 prom act inactive.
O=C(NCc1ccc(F)cc1)c1cccc(N2CCCS2(=O)=O)c1 was read as FLuc modulator inactive.
Screening O=C(Nc1ccc2nc(SCC(=O)N3CCOCC3)sc2c1)c1ccccc1Cl returned FLuc modulator 21µM.
Screening CCOC(=O)c1c(C)n(-c2ccccc2)c2ccc(OC(=O)c3ccc(OCC)c(OCC)c3)cc12 returned SMN2 splice enh inactive and FLuc modulator inactive.
`CCc1ccc(NC(=O)C2CCCN(S(=O)(=O)c3cccc4cccnc34)C2)cc1` (stereo not drawn) gave SMN2 splice enh inactive and FLuc modulator inactive.
`COc1ccc(Cc2nc3ccccc3n2Cc2ccccc2F)cc1` gave SMN2 splice enh inactive and FLuc modulator inconclusive.
Screening CCOc1ccc(OCC)c(Nc2ccc3cc(S(=O)(=O)N4CCCC4)ccc3n2)c1 returned FLuc modulator inactive.
Screening Cc1nn(-c2ccccc2)c(OC(=O)c2ccc(F)cc2)c1S(=O)(=O)c1ccccc1 returned SMN2 splice enh inactive and FLuc modulator inconclusive.
Screening CCc1ccccc1NC(=O)COc1ccc2c(c1)OCO2 returned ELG1 genotox inactive, SMN2 splice enh inactive, Luc counter inactive, FLuc modulator inactive, Rab9 prom act inactive and NPC1 prom act inactive.
For CC1=C(C(=O)Nc2cccnc2)C(c2cccc(O)c2)n2nc(SCc3ccccc3)nc2N1 (stereo not drawn) the results were FLuc modulator inactive.
For Cc1cccc2c3nc4ccccc4nc3n(C)c12 the results were ELG1 genotox inactive, FLuc modulator 2.4µM, Rab9 prom act 4.5µM and NPC1 prom act 1.4µM.
`COc1ccc(-c2cn3nc(SCC(=O)Nc4cc(C)cc(C)c4)ccc3n2)cc1` gave FLuc modulator 3.8µM.
`c1cnc2ccc(-c3ccc4ncccc4c3)cc2c1` gave ELG1 genotox inconclusive, FLuc modulator 0.6µM, Rab9 prom act 0.45µM and NPC1 prom act 1µM.
COc1ccc(NC(=O)Nc2cccc(OC)c2)cc1 was read as Luc counter inactive.
`O=C1OC(c2ccccc2)=C/C1=C/c1cccs1` gave ELG1 genotox inactive, SMN2 splice enh inactive, Luc counter inactive, FLuc modulator 0.675µM, Rab9 prom act inactive and NPC1 prom act inactive.
For Oc1ccccc1-c1cc(-c2cccc(F)c2)n[nH]1 the results were ELG1 genotox inconclusive, SMN2 splice enh inconclusive, Luc counter inactive, FLuc modulator 5.36µM, Rab9 prom act inactive and NPC1 prom act inactive.
For COc1ccc(CC(=O)O/N=C(\N)c2ccc(OC)cc2)cc1 the results were ELG1 genotox inactive, FLuc modulator inconclusive, Rab9 prom act inactive and NPC1 prom act inactive.
O=C(/C=C/c1ccccc1)N1CCOCC1 was read as ELG1 genotox inactive, FLuc modulator inconclusive, Rab9 prom act inconclusive and NPC1 prom act inactive.
`Cc1ccc(-n2nc3c(N4CCC(C(=O)NC(C)c5ccccc5)CC4)nnc(C)c3c2C)cc1` (stereo not drawn) gave FLuc modulator inactive.
Cc1cccc(S(=O)(=O)c2cn(Cc3ccccc3)c3cc(N4CCCCC4C)c(F)cc3c2=O)c1 (stereo not drawn) was read as FLuc modulator inactive.
For Cc1ccc(S(=O)(=O)Nc2ccc3cn[nH]c3c2)cc1 the results were ELG1 genotox inactive, FLuc modulator inactive, Rab9 prom act inactive and NPC1 prom act inactive.
CC(C)(C)c1ccc(C(=O)NCc2ccc(Cl)cc2)cc1 was read as ELG1 genotox inactive, SMN2 splice enh inactive, Luc counter inactive, FLuc modulator inactive, Rab9 prom act inactive and NPC1 prom act inactive.
For O=C(Cc1cccc2ccccc12)Nc1ccccc1C(=O)O the results were ELG1 genotox inconclusive, SMN2 splice enh inconclusive, Luc counter inactive, FLuc modulator 26.9µM, Rab9 prom act inactive and NPC1 prom act inactive.
COc1ccccc1/C=N/Nc1cc(C)nc(N2CCOCC2)n1 was read as ELG1 genotox inactive, FLuc modulator 13µM, Rab9 prom act inactive and NPC1 prom act inactive.
COc1cc(Cl)ccc1OCc1cc(C(=O)N2CCCCCC2)no1 was read as ELG1 genotox inactive, FLuc modulator inconclusive, Rab9 prom act inactive and NPC1 prom act inactive.
